ERG-DNA inh: inhibitors of human ERG Ets domain-DNA interaction. P11308. fluorescence polarization, His-ERG Ets domain / labelled DNA. Potency, µM (doses to about 76.9 µM), for the others: at the highest dose FP activity, negative = inhibition, usual class: inhibitors. 0.028% of 370,000 active; active means well fitted inhibition curve with a large enough effect in the polarisation, with a control signal flat; inconclusive means small, poorly fitted or top-dose-only effect, or effect the other way, or a change in a side signal; inactive means no such curve, though single readings can be large or run the other way; the % refers to the polarisation;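 further: polarization taken with two DNA probes labelled with fluorescein and Texas red; potency means the concentration at half of the fitted maximal effect; % of control where 0% means no effect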
Target sequence (P11308 whole entry, looked up, the tested form may be a part): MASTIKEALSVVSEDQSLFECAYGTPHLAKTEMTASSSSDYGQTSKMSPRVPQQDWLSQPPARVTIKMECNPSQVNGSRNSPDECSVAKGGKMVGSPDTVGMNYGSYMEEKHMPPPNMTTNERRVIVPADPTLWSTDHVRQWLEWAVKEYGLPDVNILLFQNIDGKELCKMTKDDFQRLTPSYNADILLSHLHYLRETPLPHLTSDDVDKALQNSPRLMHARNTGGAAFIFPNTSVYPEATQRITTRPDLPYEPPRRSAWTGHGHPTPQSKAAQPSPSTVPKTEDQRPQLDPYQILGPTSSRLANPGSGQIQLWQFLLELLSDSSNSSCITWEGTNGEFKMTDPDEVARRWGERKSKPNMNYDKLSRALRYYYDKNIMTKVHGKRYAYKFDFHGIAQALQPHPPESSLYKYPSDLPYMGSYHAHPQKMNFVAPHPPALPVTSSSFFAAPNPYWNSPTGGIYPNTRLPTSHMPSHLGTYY
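His-tagged ERG Ets domain (1 uM in the protein solution; 300mM KCl, 50mM Tris-HCl, 1mM EDTA, 1mM DTT, pH 7.5) received compound, then a probe mix of 5 nM fluorescein-DNA and 100nM Texas-615-DNA. Fluorescence polarization was read for both dyes.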
DRD3 antagonist: antagonists of human D3 dopamine receptor. P35462. D3R cells, DiscoveRx beta-arrestin luminescence, antagonist mode; hits give low values. max response, negative = inhibition, %. 2.5% of 360,000 active; in the data active means max response below about -50%; inconclusive means no clear call, values can overlap the other calls; further: on the % scale 0 is the no-effect control and ±100 the full control effect
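Cells expressing the human receptor were seeded at 1500 cells/well, incubated overnight at 37 degrees C in 5% CO2, then exposed to library compounds with dopamine controls for 90 minutes at 37 degrees C before luminescent detection.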
D1 potentiator: potentiators of human D1 dopamine receptor; potentiation, % at 10 µM; 0.036% of 360,000 active; AID 504651; HEK293 TREx D1 cells, calcium flux, dopamine EC20 potentiation; P21728; in the data active means potentiation above about 30%; further: 0% is about no effect
D1 agonist: activates the human D1 dopamine receptor. P21728. HEK293 T-REx D1 cells, calcium flux, agonist mode. activation, % at 2 µM. 1% of 360,000 active. AID 504660; in the data active means activation above about 30%; further: 0% is about no effect
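Inducible HEK293 T-REx D1 cells, force-coupled to calcium signalling, were plated at 4000 cells/well with tetracycline and held overnight at 30 C. After no-wash calcium dye loading, compound-evoked calcium rise over 180 s flagged agonists.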
D1 antagonist: human D1 dopamine receptor antagonism; P21728; HEK293 TREx D1 cells, calcium flux, dopamine EC80; hits give low values; activity change, negative = inhibition, % at 10 µM; 3.2% of 360,000 active; in the data active means activity change below about -30%; further: on the % scale 0 is the no-effect control and ±100 the full control effect
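Tetracycline-induced HEK293 T-REx cells with force-coupled D1 receptor were loaded with a no-wash calcium dye. Compound was added after a 10 s baseline and read kinetically for 180 s; EC80 dopamine was then added and calcium flux followed another 180 s.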
D3 ag: agonists of human D3 dopamine receptor | P35462 | max activation, % | D3R DiscoveRx beta-arrestin cells, luminescence, 90 min | 0.58% of 410,000 active; in the data active means max activation above about 30%; further: 0% is about no effect
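Agonist-mode cell screen: cells plated at 1500/well and incubated overnight at 37 °C, then exposed to library compounds for 90 min at 37 °C. Detection reagent was added for 30–60 min at room temperature, and luminescence was read.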
Active calls of the source: *; u = inconclusive; x = no result shown; ! = repeats disagree; [ ] = dose if it differs, or a comment. Hits are enriched below; roughly 6.1% of the tested compounds scored in any of these assays.

SMILES	ERG-DNA inh	DRD3 antagonist	D1 potentiator	D1 agonist	D1 antagonist	D3 ag
C#CCOCCOCCOCCNc1nc(N2CCN(C(=O)CCCCCCCCCCNC(=O)[C@H]([C@@H](C)CC)n3cc(CCCCN=C(N)N)nn3)CC2)nc(N2CCN(C(=O)CCCCCCCCCCNC(=O)[C@H](CCCN=C(N)N)n3cc(C[C@@H](C)CC)nn3)CC2)n1	x	x	-10	2	18	x
CCOC(=O)CSc1nnc(CNc2cccc(Cl)c2)n1-c1ccccc1	-10%	-8	1	17	-16	1
COc1cccc(/C=C/C(=O)OCC(=O)Nc2ccccc2Sc2ccccc2)c1	1%	-6	0	25	-4	4
C/C(=N\OCC(=O)OCC(=O)N(Cc1ccccc1)C(C)(C)C)c1ccc2c(c1)OCO2	-4%	6	-10	25	-36*	10
Cn1c(N)c(C(=O)Nc2ccccc2)c(=O)[nH]c1=O	-5%	1	x	x	x	36*
COc1ccccc1CNC(=O)c1cc(S(=O)(=O)N2CCN(c3ccccc3)CC2)ccc1Cl	-30%[15.4 µM]	12	x	x	x	-14
NS(=O)(=O)c1ccc(CCNC(=O)CNC(=O)c2ccccc2Br)cc1	4%	4	-1	5	-6	5
CCN1CCN(c2ncc(C(=O)Nc3c(F)cc(F)cc3Br)c3ccccc23)CC1	-8%	-62*	-8	16	4	2
CC(=O)Nc1ccc(NC(C)=O)s1	8%	-4	-5	2	-34*	-8
CC1Sc2ccc(S(=O)(=O)CCC(=O)N3CCN(c4cccc(Cl)c4)CC3)cc2NC1=O (stereo not given)	-7%	26	5	10	-42*	2
COc1cc(/C=N/NC(=O)COc2cccc(F)c2)ccc1OS(=O)(=O)c1ccc(C)cc1	2%	-53*	-4	5	-12	-9
COc1ccc(CCNC(=O)COC(=O)c2ccc([N+](=O)[O-])o2)cc1	19%	-10	1	2	-5	-11
COc1ccc(NC(=O)CSc2nnnn2-c2ccccc2F)cc1	4%	-8	-4	10	-27	-3
COc1ccccc1-c1noc(-c2ccc(NC3CCCC3)c([N+](=O)[O-])c2)n1	2%	x	-2	1	-40*	1
O=C(c1ccc(Cl)c(S(=O)(=O)NCc2ccccc2)c1)N1CCN(c2ccccn2)CC1	-13%	-71*	-1	3	7	16
COc1ccc(CC2(CO)CCN(Cc3cnn(-c4ccc(F)cc4)c3)CC2)cc1	-8%	-23	-4	47*	-29	-14
CCC(=O)c1ccc(OCC(=O)OCC(=O)NCCC2=CCCCC2)cc1	3%	1	-5	8	-31*	6
CN1CCN(CC(O)COc2ccccc2)CC1 (stereo not given)	-7%	6	2	6	-4	0
CCOC(=O)C1CCN(CCC(=O)Nc2ccc(Br)c(C)c2)CC1	-3%	-28	-6	136*!	4	-4
COCCN(CCOC)c1nc(-c2ccc([N+](=O)[O-])cc2)nc2ccccc12	-8%	52	0	3	-29	15
O=C(c1cc2c(s1)CCCC2)N1CCN(Cc2ccc3c(c2)OCO3)CC1	1%	-24	-3	1	-2	-25
COc1ccc(/C=N/N2C(C)CCCC2C)cc1OC (stereo not given)	-9%	6	4	1	-7	7
Cc1cc(N2CCCC2)nc2ccc(NC(=S)NCCCN3CCC(C)CC3)cc12	0%	-66*	-3	8	5	-23
OCCN1CN=C(Nc2nc3ccccc3o2)NC1	-2%	15	1	0	-42*	0
Cc1ccc(N(C)C(=O)c2cnc(N3CCOCC3)c3ccccc23)cc1C	-2%	x	-1	0	-37*	9
SMILES	ERG-DNA inh	DRD3 antagonist	D1 potentiator	D1 agonist	D1 antagonist	D3 ag
CCNC(=O)N(CC)C[C@H]1N[C@@](Cc2ccccc2)(C(=O)OC)[C@H]2C(=O)N(C)C(=O)[C@@H]12	14%	-7	x	x	x	46*
CC1(C(=O)NS(=O)(=O)C2CC2)CCN(C(=O)c2cccc(OC(F)(F)F)c2)C1 (stereo not given)	x	-6	x	x	x	-5
CCOC(=O)C(C(=O)Cc1ccccc1)c1ccccc1 (stereo not given)	-5%	-2	x	x	x	3
O=C(/C=C/c1cccs1)Nc1scc(-c2ccccc2)c1C(=O)O	75%	-16	-3	2	-2	-5
O=C(NCc1ccc(C(F)(F)F)cc1)C1CC(c2ccccc2[N+](=O)[O-])=NO1 (stereo not given)	-3%	u	2	2	13	-14
COc1ccc(NC(=O)Nc2ccccc2F)cc1	x	7	-2	-1	3	8
Cc1cccc(N2CCN(C(=S)Nc3ccc4nc(N5CCN(C)CC5)cc(C)c4c3)CC2C)c1 (stereo not given)	16%	-22	-6	3	-73*	-19
CN(C)S(=O)(=O)n1cc(/C=C(\NC(=O)c2ccccc2F)C(=O)NCCCn2ccnc2)c2ccccc21	2%	2	11	3	-38*!	1
O=C(c1ccco1)N1CCN(C(=S)Nc2ccc(F)cc2)CC1	-10%	3	1	4	-9	-1
Clc1ccc(C(c2ccccc2)N2CCNCC2)cc1 (stereo not given)	-4%	0	2	20	8	0
O=C(Nc1cccc(S(=O)(=O)C(F)F)c1)c1ccc(Cl)c(S(=O)(=O)N2CCOCC2)c1	-1%	0	-2	10	-34*	-12
CCOC(=O)N1CCc2c(sc3c2c(=O)n(Cc2ccccc2)c(=O)n3CC(=O)Nc2ccccc2F)C1	-2%	x	-1	2	-4	3
Cc1cc(C)c2c(CC(=O)N(Cc3ccc(Cl)cc3)Cc3ccco3)coc2c1	-1%	x	2	38*	16	-14
CN1CCc2cccc3c2C1Cc1ccc(O)c(O)c1-3 (stereo not given)	2%	65	-8	48*	-75*	123*
CCOc1ccc(Cl)cc1CNCCCSc1ncccn1	7%	-7	-4	10	-3	-17
NCc1nc2cccnc2n1Cc1ccccc1Cl	-2%	x	-2	0	-31*	0
CCOC(=O)Cc1csc(NC(=O)Nc2cccc(Cl)c2)n1	-3%	-1	-14	15	-42*	-4
COc1ccc(NC(=O)Cn2c(=O)cnc3ccccc32)cc1S(=O)(=O)N1CCCCC1	9%	2	-4	-2	-48*	1
COC(=O)c1cccnc1-n1c(=O)c2cccnc2n(Cc2ccc(Cl)cc2)c1=O	-1%	22	-2	1	-10	-11
O=C(c1cccs1)N1CCCC(c2nc3c(nnn3Cc3ccc(F)cc3)c(=O)[nH]2)C1 (stereo not given)	-10%	2	-2	-1	1	9
COCCNC(=O)c1cc2c(s1)-c1ccc(Cl)cc1SC2	1%	9	-9	4	-92*	-7
C=CCOc1cccc(C2/C(=C(\O)c3ccc(F)cc3)C(=O)C(=O)N2CCN(C)C)c1 (stereo not given)	6%	-12	-5	-1	-53*	-3
NC(=O)c1ccc(NCC2COc3ccccc3O2)c([N+](=O)[O-])c1 (stereo not given)	8%	11	-9	8	-37*	-3
